GLP-1R agonist = agonists of human GLP-1 receptor | P43220 | HEK293 GLP-1R CRE-luciferase, luminescence, 4-6 h; cells express a hypersensitive GLP-1R form | Potency, µM (top dose mostly 45.6 µM), inactives show top-dose activation, usual class: activators | 380,000 tested, 0.007% active; further: % of control where 0% means no effect
GRP78 ERSR act = inducers of ER stress response in human glioma cells | 420,000 tested, 0.02% active | Potency, µM, without a hit: at the highest dose activation, actives largely listed as activators | U87-MG GRP78 promoter luciferase reporter, 16 h; further: series mostly up to about 76 µM; % of control where 0% means no effect; nearly all actives have a fitted effect of over 35% in size
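ERSR induction read as luciferase luminescence (Bright-Glo, 10 min at room temperature) in stably transfected human U87-MG glioma cells exposed to compounds for 16 h, using GRP78 as sensor.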
12-LOX inh = ALOX12 (human) lipoxygenase inhibition; 580,000 tested, 1.1% active; Potency, µM (titrated, usually from 108 µM), inactives show at the top dose activity change, negative = inhibition, hits mostly inhibitors; purified 12hLO, xylenol orange hydroperoxide absorbance; AID 1671190; further: on the % scale 0 is the no-effect control and ±100 the full control effect
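Purified human 12hLO at 150 nM in 25 mM Hepes, 0.01% Triton X-100, pH 7.0, preincubated 15 min at room temperature with compound. Reaction started with 40 uM arachidonic acid, 30 min at room temperature. Hydroperoxide measured by Fe-xylenol orange, 573/405 nm absorbance ratio.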
GLS inh = inhibitors of human glutaminase (GLS) | 410,000 tested, 0.21% active | Potency, µM (titrated, usually from 45.5 µM), inactives show top-dose activity change, negative = inhibition, usual class: inhibitors | GLS enzymatic activity, qHTS titration | O94925; further: on the % scale 0 is the no-effect control and ±100 the full control effect
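hKGA; 45 mM KH2PO4 pH 8.2 + 0.02% Tween-20; cpd via pin tool; 1 mM Gln soln; GluOx/HRP/Amplex Red; RT 30 min; fluor. t0 & final.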
GLP1R inv ag = GLP-1 receptor (human) inverse agonism | P43220 | 410,000 tested, 1.6% active | Potency, µM (series often up to 38.3 µM), inactives show at the top dose activity change, negative = inhibition, hits mostly inhibitors | HEK293 GLP-1R CRE-luciferase, luminescence, 24 h; GLP-1R form is constitutively active; further: on the % scale 0 is the no-effect control and ±100 the full control effect; nearly all actives have a fitted effect of over 55% in size
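Constitutively active GLP-1R drives a cAMP-responsive luciferase in stably transfected HEK293 cells; test compounds are added after overnight (12 h) attachment and left 24 hr, and signal loss in luminescence marks inhibition.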
PTHR1 agonist = agonists of human PTHR1 parathyroid hormone receptor. HEK293 GP2 PTHR1 cells, GloSensor cAMP luminescence, 1 h. 410,000 tested, 0.075% active. Q03431. AID 743266. Potency, µM (series often up to 115 µM), for inactives: at the top dose activation, hits mostly activators; further: nearly all actives have a fitted effect of over 55% in size
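HEK-293-derived GP2 cells expressing PTHR1 and a GloSensor cAMP reporter, 3,000/well, plated overnight, given luciferin plus IBMX (each 0.5 mM as added) for 1 h at 37 °C, then compound for 1 h at 37 °C. Luminescence was read after 15 min at room temperature.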
* marks the source's active call; other numbers are inactive results; i = inactive; ? = inconclusive; . = not tested or not shown; [ ] = dose if it differs, or a comment. In the library only some 2.3% were active in any assay of this set; here they are far more common. The call rests on the fitted dose curve; in most records, active means well fitted curve in the direction sought with a large enough effect; inconclusive means small, poorly fitted or top-dose-only effect, or another doubt; inactive means no such curve, though single readings can be large; an effect the other way counts as inactive or inconclusive. Potency means the concentration at half of the fitted maximal effect.

SMILES	GLP-1R agonist	GRP78 ERSR act	12-LOX inh	GLS inh	GLP1R inv ag	PTHR1 agonist
CC(Cc1cccs1)NC(=S)Nc1ccc(Cl)c(Cl)c1 (configuration not stated)	18%	-2%	32µM*	-5%	?	-27%
Cc1cccc(-n2ncc3c(Nc4c(C)cc(C)cc4C)ncnc32)c1	.	0%	-14%	-1%	5.6µM*	?
O=C(NC1CCCCCCC1)c1cccc(Cl)c1	18%	3%	-19%	-11%	?	-6%
O=c1c(S(=O)(=O)c2ccccc2)c[nH]c2cc(F)c(F)cc12	.	.	-26%	.	.	.
O=C(O)CCn1cc(/C=C2/NC(=S)N(c3ccccc3)C2=O)c(-c2ccccc2)n1	2%	-3%	?	11%	-5%	i
COc1ccc(CN([C@H](CO)CC(C)C)S(=O)(=O)N(Cc2ccccc2)[C@H](CO)CC(C)C)cc1	-10%	-1%	1%	-10%	4.5µM*	?
Cc1cnc(C(=O)N2CCCCCCNC(=O)[C@@H]3C[C@@H](c4nc(-c5cccnc5)no4)C[C@@H]32)cn1	.	.	21%	.	.	.
COc1ccc(CCNC(=O)c2ccc3c(c2)c(C)c(C)n3Cc2ccccc2)c(OC)c1OC	.	1%	-29%	1%	?	i
CN(Cc1ccccc1)C(=O)c1cc2ccccc2oc1=O	.	.	20%	.	.	.
S=C(Nc1ccccc1Cl)N(Cc1ccccc1)Cc1ccccn1	5%	-2%	-12%	-12%	10µM*	i
CCCNC(=O)CN(C)Cc1nc2ccccc2o1	.	.	-6%	.	.	.
CCOc1cccc(C2C(C(=O)c3ccc(C)o3)=C(O)C(=O)N2c2nnc(C)s2)c1 (configuration not stated)	1%	-6%	?	-10%	-3%	i
CCOc1ccc(CN2CCN(Cc3[nH]c4ccc(OC)cc4c3C)CC2CCO)cc1 (configuration not stated)	6%	-2%	?	7%	13µM*	i
c1ccc(Nc2nc(-c3ccncc3)cs2)cc1	-1%	?	15%	9%	?	-33%[57.5 µM]
Cc1ccc(SCCNC(=S)Nc2ccc(F)cc2)cc1	.	.	50µM*	.	.	.
F[C@@H]1CN(C2CCC2)C[C@@H]1OCc1nc2ccccc2o1	.	.	12%[176 µM]	.	.	.
CCCCCCCCOc1ccc(OC(=O)c2ccncc2)cc1	.	.	20%	.	.	.
CN(C(=O)CCC1CCCCC1)C1(c2ccccc2Cl)CCCCC1=O (configuration not stated)	.	.	4%	.	.	.
CC(NC(=O)NC12CC3CC(CC(C3)C1)C2)c1ccc2c(c1)OCO2 (configuration not stated)	0%	12%	4%	-9%	11µM*	-25%
CCN(CC)c1ccc(NC(=O)Nc2ccccc2)cc1	4%	-6%	-1%	13µM*	?	-23%
COc1ccc2cnn(CC(=O)Nc3ccccc3)c(=O)c2c1OC	.	.	14%	.	.	.
O=c1[nH]c(NNC(=S)NCc2ccccc2)nc2c1C1(CCCCC1)Cc1ccccc1-2	-4%	3%	35µM*	12%	?	17%
CNC(=O)/C=C/c1ccc(C)cc1C	.	.	0%	.	.	.
CCNCc1nc2cc(Cl)ccc2c(=O)[nH]1	3%	-4%	0%	9%	10µM*	29%
Cc1ccc2nc(C)c(C(=O)NCc3ccc(N4CCCCCC4)nc3)cc2c1	.	.	-11%	.	.	.
SMILES	GLP-1R agonist	GRP78 ERSR act	12-LOX inh	GLS inh	GLP1R inv ag	PTHR1 agonist
CC(=O)C1=C(O)C(=O)N(CCc2c[nH]c3ccccc23)C1c1ccccc1 (configuration not stated)	-7%	-5%	?	39%	8%	-8%
COc1cccc(CNc2nc3cc(-c4ccccc4C)sc3c(=O)n2C)c1	4%	-1%	-12%	6%	?	-16%
O=S(=O)(Cc1ccccc1)NCc1cccc(CNS(=O)(=O)Cc2ccccc2)c1	.	.	35µM*	.	.	.
COc1ccc(CC(=O)NCCc2csc(-c3ccc(C(F)(F)F)cc3)n2)cc1	-8%	-3%	-20%	7%	-1%	-21%
CCN(CC(O)COc1ccc(OCC(O)CN(CC)C2CCCCC2)cc1)C1CCCCC1 (configuration not stated)	1%	-5%	-11%	-1%	2.2µM*	-5%
COCc1cc(C[C@@H]2CC[C@H](O)[C@@H](CNCc3ccc(F)cc3)O2)no1	.	.	0%[176 µM]	.	.	.
